These results are taken from PubChem BioAssay (Tox21).

Assay [1] is described as follows: qHTS assay to identify small molecule agonists of the sonic hedgehog signaling (Shh) pathway (AID 1259368).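 Note: NIH/3T3-derived 3T3Gli1-Luc cells carrying a stable Gli1-driven firefly luciferase reporter; series mostly up to about 92 µM; nearly all actives have a fitted effect of over 15% in size.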 In a few lines:
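Luminescence was read after 30 min at room temperature with luciferase reagent. Before that, 3T3Gli1-Luc cells (NIH/3T3 clone, stable Gli1-Luc reporter; 2,000/well) were exposed to compounds for 24 hr at 37C, 5% CO2, compounds being added 4 hr post-plating.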

A short description of assay [2]: qHTS assay to identify small molecule antagonists of the sonic hedgehog signaling (Shh) pathway (AID 1259369). Note: nearly all actives have a fitted effect of over 45% in size. Note: potency is the fitted concentration of half-maximal effect. The method, boiled down: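 Antagonist mode: compound added to 3T3 Gli1-Luc cells followed by conditioned-medium stimulation, 24 h at 37 C, 5% CO2. Inhibition taken as loss of Gli1-driven luciferase luminescence.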
For assay [3], the target named is Estrogen receptor beta (Homo sapiens) (UniProt Q92731). The experiment in a line: qHTS assay to identify small molecule agonists of the estrogen receptor beta (ER-beta) signaling pathway (AID 1259377; active = well fitted activation curve with a large enough effect in the signal ratio in the repeat runs, not every such curve was filed as active; the % refers to the signal ratio). The method, boiled down: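 Screening used GripTite ER-beta-UAS-bla cells held in 2% charcoal-stripped FBS medium. After overnight (16 hr) compound incubation at 37C, beta-lactamase activity was detected with a FRET substrate by fluorescence.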
Background: In qHTS, concentration-response curves come from the screen itself.

For assay [4] the target is unchanged. The assay can be described thus: qHTS assay to identify small molecule antagonists of the estrogen receptor beta (ER-beta) signaling pathway (AID 1259378; active = well fitted inhibition curve with a large enough effect in the signal ratio in the repeat runs, not every such curve was filed as active; the % refers to the signal ratio; note: potency is the fitted concentration of half-maximal effect). The method, boiled down: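 ER-beta-UAS-bla HEK293T (GripTite) cells in 2% charcoal-stripped FBS medium were preincubated 6 hr at 37C, dosed with compound, then stimulated with 1 nM E2 (final) for 16 hr; beta-lactamase reporter read by B/G FRET fluorescence after 2 hr substrate loading.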

Assay [5] can be described thus: qHTS assay to identify small molecule agonists of the androgen receptor (AR) signaling pathway in the presence of an antagonist - cell viability counter screen (AID 1259379; active = well fitted curve in the direction sought with a large enough effect in the repeat runs; an effect the other way counts as inactive or inconclusive;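 note: MDA-kb2 human breast cancer cells carrying an MMTV luciferase reporter; series mostly up to about 92 µM; nearly all actives have a fitted effect of over 25% in size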). The method, boiled down:
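Cytotoxicity counter-screen run in the same wells as the nilutamide-challenged (3.0 µM final) AR agonist assay in MDA-kb2 cells. Compounds tested at 15 concentrations for 16 h, 37 °C without CO2; CellTiter-Fluor fluorescence read.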

Assay [6] in a line: qHTS assay to identify small molecule antagonists of the estrogen receptor beta (ER-beta) signaling pathway - cell viability counter screen (AID 1259382; active = well fitted curve in the direction sought with a large enough effect in the repeat runs; an effect the other way counts as inactive or inconclusive; note: series mostly up to about 92 µM; nearly all actives have a fitted effect of over 55% in size). In a few lines: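 Cytotoxicity was measured in the same wells by CellTiter-Glo luminescence after 30 min at room temperature. Cells were ER-beta-bla HEK293T in charcoal-stripped serum, given compound together with 1 nM E2 and incubated 16 h at 37C.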

The target in assay [7] is Estrogen receptor (Homo sapiens) (UniProt P03372). The assay can be described thus: qHTS assay to identify small molecule agonists of the estrogen receptor alpha (ER-alpha) signaling pathway in the presence of an antagonist (AID 1259383). Note: top concentration of the series differs between compounds; nearly all actives have a fitted effect of over 15% in size. In a few lines: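 Agonist-mode confirmation run in the presence of 10.0nM (final) ICI-182,780 antagonist. The reporter was ERE-driven luciferase in VM7Luc4E2 cells, grown in charcoal-stripped serum. Cells were exposed to 15-concentration compound series for 22hr, then ONE-Glo luminescence was read.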

The nature of assay [8]: qHTS assay to identify small molecule agonists of the estrogen receptor alpha (ER-alpha) signaling pathway in the presence of an antagonist - cell viability counter screen (AID 1259386; active = well fitted curve in the direction sought with a large enough effect in the repeat runs; an effect the other way counts as inactive or inconclusive; note: series mostly up to about 92 µM; nearly all actives have a fitted effect of over 30% in size). The method, boiled down:
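Compounds tested at 15 concentrations for 22 h at 37C alongside 10.0nM (final) ICI-182,780 antagonist, in VM7Luc4E2 cells grown in phenol red-free, charcoal-stripped medium. Viability read by CellTiter-Fluor fluorescence after 1 h reagent incubation.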

Assay [9] addresses Progesterone receptor (Homo sapiens) (UniProt P06401). The assay can be described thus: qHTS assay to identify small molecule agonists of the progesterone receptor (PR) signaling pathway (AID 1346784). Note: nearly all actives have a fitted effect of over 30% in size. The method, boiled down:
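Seed PR-UAS-bla HEK 293T cells (2% charcoal-stripped FBS), incubate 6 hr at 37C; add compounds in DMSO, 16 hr at 37C; add LiveBLAzer B/G substrate, 2 hr RT; read fluorescence intensity.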

For assay [10] the target is unchanged. The experiment in a line: qHTS assay to identify small molecule antagonists of the progesterone receptor (PR) signaling pathway (AID 1346795; active = well fitted inhibition curve with a large enough effect in the signal ratio in the repeat runs, not every such curve was filed as active; the % refers to the signal ratio). In a few lines: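 Screening used a GripTite HEK293T line with PR-responsive UAS-beta-lactamase. Cells were challenged with compound in the presence of 1 nM R5020 final for 16 hr at 37C; B/G FRET substrate, 2 hr room temperature, fluorescence.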

Assay [11] is described as follows: qHTS assay to identify small molecule antagonists of the progesterone receptor (PR) signaling pathway - cell viability counter screen (AID 1346798; active = well fitted curve in the direction sought with a large enough effect in the repeat runs; an effect the other way counts as inactive or inconclusive; note: series mostly up to about 92 µM; nearly all actives have a fitted effect of over 50% in size). In a few lines:
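Measures cytotoxicity in parallel with the PR antagonist reporter read: HEK293T PR-UAS-bla cells get compound and R5020 for 16 hr, and remaining viable cells are quantified by CellTiter-Glo luminescence.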

The nature of assay [12]: qHTS assay to identify small molecule agonists of the progesterone receptor (PR) signaling pathway - cell viability counter screen (AID 1346799). Note: nearly all actives have a fitted effect of over 45% in size. The method, boiled down: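 Using the same plates as the PR reporter screen, HEK293T PR-UAS-bla cells received compounds for 16 hr at 37C and were then lysed with CellTiter-Glo; luminescence was read 30 min later at room temperature.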

The nature of assay [13]: qHTS assay to identify small molecule antagonists of the TGF-beta/Smad signaling pathway - cell viability counter screen (AID 1346824; active = well fitted curve in the direction sought with a large enough effect in the repeat runs; an effect the other way counts as inactive or inconclusive; note: nearly all actives have a fitted effect of over 50% in size). In a few lines:
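SBE-bla HEK 293T cells were plated overnight at 37 C, then given compounds in DMSO plus TGF-beta1 (added as 0.25 ng/mL solution) for 5 hr. After the bla read, CellTiter-Glo was added to the same wells and luminescence read after 30 min at room temperature.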

Assay [14] can be described thus: qHTS assay to identify small molecule agonists of the TGF-beta/Smad signaling pathway - cell viability counter screen (AID 1346829; active = well fitted curve in the direction sought with a large enough effect in the repeat runs; an effect the other way counts as inactive or inconclusive; note: top concentration of the series differs between compounds; nearly all actives have a fitted effect of over 45% in size). The method, boiled down:
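Same-well cytotoxicity: CellTiter-Glo added after the 2 hr room-temperature beta-lactamase substrate step, luminescence measured 30 min later; cells had 5 hr of compound at 37 C.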

Assay [15] can be described thus: qHTS assay to identify small molecule agonists of the TGF-beta/Smad signaling pathway (AID 1346859; active = well fitted activation curve with a large enough effect in the signal ratio in the repeat runs, not every such curve was filed as active; the % refers to the signal ratio; note: series mostly up to about 77 µM). In a few lines: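 Beta-lactamase reporter activity downstream of Smad binding elements was measured in stably transfected HEK 293T cells; compounds were incubated for 5 hr, substrate for 2 hr at room temperature.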
Assay [16] concerns the target Thyrotropin-releasing hormone receptor (Homo sapiens) (UniProt P34981). The assay can be described thus: qHTS assay to identify small molecule antagonists of the thyrotropin-releasing hormone receptor (TRHR) signaling pathway (AID 1346877; active = well fitted inhibition curve with a large enough effect in the repeat runs, not every such curve was filed as active; note: series mostly up to about 51 µM). In a few lines:
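Antagonist mode: after a 5 min room-temperature compound exposure, cells were stimulated with 1 nM (final) TRH. Dye-loaded TRHR-HEK293 cells were used, and calcium-dependent fluorescence was followed for 3 min, with 15-point titrations run in triplicate.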

A short description of assay [17]: qHTS assay to identify small molecule agonists or antagonists of the thyroid stimulating hormone receptor (TSHR) signaling pathway - wild type cell line counter screen (AID 1259384). The method, boiled down: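 Wild-type HEK293 cells were plated 18 h at 37 C/5% CO2, pin-dosed with compound plus Ro20-1724 medium, held 30 min at room temperature, then given cAMP-d2 and anti-cAMP-cryptate; fluorescence was read after 1 h. Fifteen concentrations, triplicate.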

Assay [18] has as its target Thyrotropin receptor (Homo sapiens) (UniProt P16473). The assay can be described thus: qHTS assay to identify small molecule antagonists of the thyroid stimulating hormone receptor (TSHR) signaling pathway (AID 1259385). Note: nearly all actives have a fitted effect of over 20% in size. In a few lines: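 TSHR-HEK293 cells were plated and held 18 h at 37C/5% CO2, then given compound plus Ro20-1724 and stimulated with TSH at 1.5 ng/mL final. After 30 min at room temperature, cAMP was detected with cAMP-d2/anti-cAMP-cryptate (1 h) by fluorescence.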

The nature of assay [19]: qHTS assay to identify small molecule agonists of the estrogen receptor beta (ER-beta) signaling pathway - cell viability counter screen (AID 1259380; active = well fitted curve in the direction sought with a large enough effect in the repeat runs; an effect the other way counts as inactive or inconclusive; note: nearly all actives have a fitted effect of over 30% in size). In a few lines: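 Cell viability counter screen: CellTiter-Glo luminescence (30 min, room temperature) measured in the same wells as the beta-lactamase readout, after 16 hr compound exposure at 37C of ER-beta-bla HEK293T cells in 2% charcoal-stripped FBS medium.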

Assay [20] has as its target Androgen receptor (Homo sapiens) (UniProt P10275). The experiment in a line: qHTS assay to identify small molecule agonists of the androgen receptor (AR) signaling pathway in the presence of an antagonist (AID 1259381). Note: nearly all actives have a fitted effect of over 15% in size. The method, boiled down: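 Agonist-mode confirmation run against 3.0 uM final nilutamide: compounds titrated at 15 concentrations onto MDA-kb2 MMTV-luciferase reporter cells. Luminescence measured with ONE-Glo following 16 hr incubation, 37C, 0% CO2.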

The structures appear in SMILES notation. Unmarked numbers belong to inactive results. Results filed as inconclusive are left out. The source made the active and inactive calls. Unless noted, calls come from the whole dose curve.

Progesterone receptor (Homo sapiens), sequence (P06401 whole entry, looked up): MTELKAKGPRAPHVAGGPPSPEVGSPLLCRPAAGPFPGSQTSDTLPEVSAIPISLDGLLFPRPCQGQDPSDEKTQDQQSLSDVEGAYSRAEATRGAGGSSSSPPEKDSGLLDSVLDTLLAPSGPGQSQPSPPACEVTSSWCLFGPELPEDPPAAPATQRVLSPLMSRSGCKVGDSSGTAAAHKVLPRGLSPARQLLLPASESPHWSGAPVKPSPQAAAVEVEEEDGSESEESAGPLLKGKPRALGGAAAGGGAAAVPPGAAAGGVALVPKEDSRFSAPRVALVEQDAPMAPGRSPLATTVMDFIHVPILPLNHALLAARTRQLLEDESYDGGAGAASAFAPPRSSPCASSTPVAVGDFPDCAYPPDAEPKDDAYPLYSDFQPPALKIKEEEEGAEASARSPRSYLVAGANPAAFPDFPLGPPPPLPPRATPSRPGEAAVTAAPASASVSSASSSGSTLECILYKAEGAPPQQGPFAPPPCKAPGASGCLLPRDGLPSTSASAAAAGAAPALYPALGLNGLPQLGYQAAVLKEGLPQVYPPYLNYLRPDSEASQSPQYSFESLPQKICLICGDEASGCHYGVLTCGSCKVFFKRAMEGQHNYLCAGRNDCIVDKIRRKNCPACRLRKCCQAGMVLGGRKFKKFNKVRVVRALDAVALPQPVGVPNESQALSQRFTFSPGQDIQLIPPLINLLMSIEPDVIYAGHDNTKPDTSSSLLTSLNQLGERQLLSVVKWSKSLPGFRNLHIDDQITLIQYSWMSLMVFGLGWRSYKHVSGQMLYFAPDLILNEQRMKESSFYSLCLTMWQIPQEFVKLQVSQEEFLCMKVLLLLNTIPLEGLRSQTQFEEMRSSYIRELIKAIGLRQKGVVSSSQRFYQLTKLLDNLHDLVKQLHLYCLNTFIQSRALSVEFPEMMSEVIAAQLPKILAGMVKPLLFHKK
Thyrotropin-releasing hormone receptor (Homo sapiens), sequence (P34981 whole entry, looked up): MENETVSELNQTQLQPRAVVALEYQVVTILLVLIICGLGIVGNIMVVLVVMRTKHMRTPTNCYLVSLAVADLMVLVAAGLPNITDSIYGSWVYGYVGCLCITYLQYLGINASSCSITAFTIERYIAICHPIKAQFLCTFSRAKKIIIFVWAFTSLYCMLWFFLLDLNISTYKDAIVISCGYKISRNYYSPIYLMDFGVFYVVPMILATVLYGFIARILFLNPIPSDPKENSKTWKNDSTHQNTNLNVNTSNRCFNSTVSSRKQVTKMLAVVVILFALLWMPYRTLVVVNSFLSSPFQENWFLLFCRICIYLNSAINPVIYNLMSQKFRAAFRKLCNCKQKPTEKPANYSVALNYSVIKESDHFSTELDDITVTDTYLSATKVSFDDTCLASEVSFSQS
Estrogen receptor (Homo sapiens), sequence (P03372 whole entry, looked up): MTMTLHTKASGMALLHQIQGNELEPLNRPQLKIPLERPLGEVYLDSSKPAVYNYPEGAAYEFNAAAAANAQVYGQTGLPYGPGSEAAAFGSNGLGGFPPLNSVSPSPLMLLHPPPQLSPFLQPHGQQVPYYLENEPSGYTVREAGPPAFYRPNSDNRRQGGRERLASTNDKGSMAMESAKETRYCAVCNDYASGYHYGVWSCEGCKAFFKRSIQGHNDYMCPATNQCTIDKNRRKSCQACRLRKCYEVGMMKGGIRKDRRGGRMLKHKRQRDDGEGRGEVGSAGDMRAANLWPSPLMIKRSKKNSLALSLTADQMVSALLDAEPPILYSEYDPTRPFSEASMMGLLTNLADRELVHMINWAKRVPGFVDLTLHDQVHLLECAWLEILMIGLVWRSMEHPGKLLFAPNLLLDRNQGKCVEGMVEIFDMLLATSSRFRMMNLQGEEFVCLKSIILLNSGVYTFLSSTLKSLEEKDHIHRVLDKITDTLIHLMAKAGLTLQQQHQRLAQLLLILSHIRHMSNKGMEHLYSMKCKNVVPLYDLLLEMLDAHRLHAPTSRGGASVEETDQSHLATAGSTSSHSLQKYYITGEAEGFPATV
Thyrotropin receptor (Homo sapiens), sequence (P16473 whole entry, looked up): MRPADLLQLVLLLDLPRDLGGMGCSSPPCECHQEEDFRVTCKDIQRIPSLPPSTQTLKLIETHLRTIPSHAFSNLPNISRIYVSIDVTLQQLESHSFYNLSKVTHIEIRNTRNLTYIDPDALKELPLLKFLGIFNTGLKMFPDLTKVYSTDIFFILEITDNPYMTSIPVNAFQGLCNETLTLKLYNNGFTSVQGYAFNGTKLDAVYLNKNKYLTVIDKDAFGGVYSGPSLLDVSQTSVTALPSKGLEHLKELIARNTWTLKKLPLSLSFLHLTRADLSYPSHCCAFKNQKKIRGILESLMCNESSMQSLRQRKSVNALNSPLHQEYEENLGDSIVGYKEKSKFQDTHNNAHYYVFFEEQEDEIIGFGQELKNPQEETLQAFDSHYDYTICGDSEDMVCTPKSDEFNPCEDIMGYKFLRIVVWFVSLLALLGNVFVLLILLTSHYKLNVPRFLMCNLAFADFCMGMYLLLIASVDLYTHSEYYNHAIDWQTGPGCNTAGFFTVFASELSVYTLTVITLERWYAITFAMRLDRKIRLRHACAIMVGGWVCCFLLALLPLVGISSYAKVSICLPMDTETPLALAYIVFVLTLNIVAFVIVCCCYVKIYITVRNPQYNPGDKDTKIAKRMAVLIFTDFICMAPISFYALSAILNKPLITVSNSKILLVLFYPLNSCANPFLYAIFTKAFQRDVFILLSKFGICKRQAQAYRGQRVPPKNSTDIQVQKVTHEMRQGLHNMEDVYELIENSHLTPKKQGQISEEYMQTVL
Estrogen receptor beta (Homo sapiens), sequence (Q92731 whole entry, looked up): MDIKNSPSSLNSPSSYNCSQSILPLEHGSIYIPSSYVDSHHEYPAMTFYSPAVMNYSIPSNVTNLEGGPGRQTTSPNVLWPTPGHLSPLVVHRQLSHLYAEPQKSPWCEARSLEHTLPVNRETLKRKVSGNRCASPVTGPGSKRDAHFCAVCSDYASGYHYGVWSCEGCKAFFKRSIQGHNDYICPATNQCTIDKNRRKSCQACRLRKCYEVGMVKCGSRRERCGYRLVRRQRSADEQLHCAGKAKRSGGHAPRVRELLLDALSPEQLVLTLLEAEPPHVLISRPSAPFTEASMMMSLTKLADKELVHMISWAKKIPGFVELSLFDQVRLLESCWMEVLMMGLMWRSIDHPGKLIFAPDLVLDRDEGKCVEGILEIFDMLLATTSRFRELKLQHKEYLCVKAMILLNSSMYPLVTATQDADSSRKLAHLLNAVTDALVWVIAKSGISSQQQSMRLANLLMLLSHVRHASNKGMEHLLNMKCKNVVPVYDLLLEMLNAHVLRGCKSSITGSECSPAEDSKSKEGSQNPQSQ
Androgen receptor (Homo sapiens), sequence (P10275 whole entry, looked up): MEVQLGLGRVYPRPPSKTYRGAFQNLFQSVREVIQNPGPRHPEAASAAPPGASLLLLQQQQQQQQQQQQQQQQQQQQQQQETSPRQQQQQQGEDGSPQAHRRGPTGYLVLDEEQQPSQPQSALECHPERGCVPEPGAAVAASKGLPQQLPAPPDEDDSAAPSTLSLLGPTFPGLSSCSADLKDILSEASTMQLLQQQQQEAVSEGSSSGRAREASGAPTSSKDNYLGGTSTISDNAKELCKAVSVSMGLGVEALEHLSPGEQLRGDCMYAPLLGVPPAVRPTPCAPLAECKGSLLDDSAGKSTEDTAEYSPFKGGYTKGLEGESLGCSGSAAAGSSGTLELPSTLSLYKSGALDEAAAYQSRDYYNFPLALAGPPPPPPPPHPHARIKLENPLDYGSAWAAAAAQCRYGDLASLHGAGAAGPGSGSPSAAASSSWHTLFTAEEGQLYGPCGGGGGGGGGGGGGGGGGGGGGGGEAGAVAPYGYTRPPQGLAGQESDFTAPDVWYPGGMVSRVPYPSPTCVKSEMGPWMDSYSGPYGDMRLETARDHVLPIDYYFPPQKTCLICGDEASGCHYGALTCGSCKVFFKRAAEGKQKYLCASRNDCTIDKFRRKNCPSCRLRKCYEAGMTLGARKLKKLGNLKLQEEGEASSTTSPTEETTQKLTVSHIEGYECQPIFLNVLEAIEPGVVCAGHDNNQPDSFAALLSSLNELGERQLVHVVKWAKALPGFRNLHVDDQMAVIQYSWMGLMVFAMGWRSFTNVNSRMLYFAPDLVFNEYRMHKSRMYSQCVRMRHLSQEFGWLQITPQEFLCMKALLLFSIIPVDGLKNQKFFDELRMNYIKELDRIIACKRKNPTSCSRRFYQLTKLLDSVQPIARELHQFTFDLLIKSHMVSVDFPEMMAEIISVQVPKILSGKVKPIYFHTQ

Regarding `CCCCOCC(C)OCC(C)O` (configuration not stated), the Potency result in assay [1], in assay [2], in assay [4], in [5], in assay [6] and in [7] was “inactive” each time. Moreover, the Potency result in assay [9], in assay [10], in assay [11] and in [12] was “inactive” each time. In addition, the call in assay [3], in assay [8], in assay [13], in [14], in assay [15] and in assay [16] was inactive.

As for `O=C1OC(=O)c2cc([N+](=O)[O-])ccc21`, the Potency result in assay [1], in [2], in [4], in assay [5], in assay [6] and in assay [7] was “inactive” in each case. In addition, the Potency result in assay [18], in assay [10], in assay [11] and in assay [12] was “inactive” throughout. Further, the compound was called inactive in assay [3], in assay [17], in assay [8], in assay [13], in assay [14] and in assay [15]. For the same compound, the compound was called inactive in [16].

Turning to `O=Cc1ccccc1[N+](=O)[O-]`, the Potency entry in assay [1], in assay [2], in assay [5], in assay [19], in [6] and in assay [7] was “inactive” throughout. Besides, the Potency result in [18], in assay [9], in assay [10] and in assay [11] was “inactive” in each case. Moreover, the compound was called inactive in assay [3], in [17], in assay [8], in assay [13] and in assay [15].

Turning to `C/C=C1\C(=O)C[C@H]2[C@@H]3CCC4=CC(=O)CC[C@]4(C)[C@H]3CC[C@]12C`, the Potency result in assay [1], in assay [5] and in assay [7] was “inactive” in each case. The Potency in [2] was 5.99 µM (active); in [4], 26.8 µM (active). The outcome in assay [3], in assay [8] and in assay [14] was inactive.

As to `N#CCc1ccccc1[N+](=O)[O-]`, the Potency entry in assay [1], in [2], in assay [4], in assay [5], in assay [19] and in assay [18] was “inactive” in each case. For the same compound, the Potency result in assay [9], in assay [10] and in assay [11] was “inactive” throughout. The compound was classed as inactive in assay [3], in assay [17], in [8], in [13], in assay [14] and in assay [15]. In addition, the call in [16] was inactive.

Regarding `CN1[C@@H]2CC[C@H]1CC(NC(=O)n1c(=O)[nH]c3ccccc31)C2` (some centres not stated), the Potency result in assay [1], in assay [2], in assay [4], in [19], in assay [20] and in [6] was “inactive” each time. In addition, the Potency entry in [7], in [9], in assay [10], in assay [11] and in assay [12] was “inactive” each time. Besides, the compound was classed as inactive in [3], in [8], in assay [13], in [14], in [15] and in assay [16].

As to `CCC(C)(C)C1CCC(OC)CC1` (configuration not stated), the Potency result in [1], in assay [2], in [4], in [5], in assay [6] and in assay [7] was “inactive” in each case. For the same compound, the Potency result in assay [18], in assay [9], in assay [10] and in [12] was “inactive” in each case. In addition, the call in assay [3], in assay [17], in [8], in assay [13], in assay [14] and in [15] was inactive. Further, the outcome in assay [16] was inactive.

As for `CC(C)(C)C(=O)/C=C/c1ccc(Cl)cc1`, the Potency result in assay [1], in [2], in assay [4], in assay [5], in assay [6] and in assay [7] was “inactive” in each case. The Potency result in [18], in [9], in [10] and in assay [12] was “inactive” throughout. Moreover, the compound was classed as inactive in assay [3], in assay [17], in assay [13], in [14], in assay [15] and in [16].
